Measured values: PubChem BioAssay AID1159580 (chemical genetic matrix, 2015)
The campaign covered roughly 5,500 compounds. About 2,000 (36%) were called active. Another 18% or so got no clear call; they are omitted. No stated cut-off is given here; in the data, active means normalized growth mostly below about 0.91 (no sharp cut-off); inconclusive means no clear call, values can overlap the other calls; inactive means mostly above about 0.92. Some of the results follow.

Assay: chemical genetic growth profiling, strain panel (AID 1159580);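 further: tested at 20 µM; growth read once vehicle control cultures reached saturation at 30 °C; 1 = growth at the plate median or of vehicle wells; lower values mean less growth of the strain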
Conditions: S. cerevisiae deletion strains, growth OD
[1] = locus YAR019C, strain CDC15, active compounds read low
[2] = locus YBL105C, strain PKC1, active compounds read low
[3] = locus YBR135W, strain CKS1, active compounds read low
[4] = locus YBR136W, strain MEC1, active compounds read low
[5] = locus YBR160W, strain CDC28, active compounds read low
[6] = locus YDL017W, strain CDC7, active compounds read low
[7] = locus YDL028C, strain MPS1, active compounds read low
[8] = locus YDL101C, strain DUN1, active compounds read low
[9] = locus YDL108W, strain KIN28, active compounds read low
[10] = locus YDL132W, strain cdc53, active compounds read low
[11] = locus YDL214C, strain PRR2, active compounds read low
[12] = locus YDR052C, strain DBF4, active compounds read low
[13] = locus YDR054C, strain cdc34, active compounds read low
[14] = locus YDR226W, strain ADK1, active compounds read low
[15] = locus YDR477W, strain SNF1, active compounds read low
[16] = locus YER123W, strain YCK3, active compounds read low
[17] = locus YER133W, strain GLC7, active compounds read low
[18] = locus YFL009W, strain cdc4, active compounds read low
[19] = locus YFL029C, strain CAK1, active compounds read low
[20] = locus YFR003C, strain YPI1, active compounds read low
[21] = locus YFR019W, strain FAB1, active compounds read low
[22] = locus YFR028C, strain CDC14, active compounds read low
[23] = locus YGR040W, strain KSS1, active compounds read low
[24] = locus YGR052W, strain FMP48, active compounds read low
[25] = locus YGR092W, strain DBF2, active compounds read low
[26] = locus YHR079C, strain IRE1, active compounds read low
[27] = locus YHR082C, strain KSP1, active compounds read low
[28] = locus YHR205W, strain SCH9, active compounds read low
[29] = locus YIL147C, strain SLN1, active compounds read low
[30] = locus YJL095W, strain BCK1, active compounds read low
[31] = locus YJL128C, strain PBS2, active compounds read low
[32] = locus YJL157C, strain FAR1, active compounds read low
[33] = locus YJR016C, strain ILV3, active compounds read low
[34] = locus YJR066W, strain TOR1 (second series), active compounds read low
[35] = locus YJR066W, strain TOR1, active compounds read low
[36] = locus YKL048C, strain ELM1, active compounds read low
[37] = locus YKL067W, strain YNK1, active compounds read low
[38] = locus YKL101W, strain HSL1, active compounds read low
[39] = locus YKL193C, strain SDS22, active compounds read low
[40] = locus YKL203C, strain TOR2, active compounds read low
[41] = locus YLR113W, strain HOG1, active compounds read low
[42] = locus YLR133W, strain CKI1, active compounds read low
[43] = locus YLR403W, strain SFP1, active compounds read low
[44] = locus YML070W, strain DAK1, active compounds read low
[45] = locus YMR001C, strain CDC5, active compounds read low
[46] = locus YMR205C, strain PFK2 (second series), active compounds read low
[47] = locus YMR277W, strain FCP1, active compounds read low
[48] = locus YNL006W, strain LST8, active compounds read low
[49] = locus YNL020C, strain ARK1, active compounds read low
[50] = locus YNL161W, strain CBK1, active compounds read low
[51] = locus YNL183C, strain NPR1, active compounds read low
[52] = locus YNL207W, strain RIO2, active compounds read low
[53] = locus YNL222W, strain SSU72, active compounds read low
[54] = locus YNL307C, strain MCK1 (second series), active compounds read low
[55] = locus YOL078W, strain AVO1, active compounds read low
[56] = locus YOL136C, strain PFK27, active compounds read low
[57] = locus YOR061W, strain CKA2, active compounds read low
[58] = locus YOR119C, strain RIO1, active compounds read low
[59] = locus YOR231W, strain MKK1, active compounds read low
[60] = locus YOR329C, strain SCD5, active compounds read low
[61] = locus YPL031C, strain PHO85, active compounds read low
[62] = locus YPL153C, strain RAD53, active compounds read low
[63] = locus YPL204W, strain HRR25, active compounds read low
[64] = locus YPL209C, strain IPL1, active compounds read low
[65] = locus YPL256C, strain CLN2, active compounds read low
[66] = locus YPR025C, strain CCL1, active compounds read low
[67] = locus YPR106W, strain ISR1, active compounds read low
[68] = locus YPR111W, strain DBF20, active compounds read low
[69] = strain NNK1, active compounds read low
[70] = strain TSCII, active compounds read low

Measured: normalized growth

CC(C)(C)c1csc(NNC(=O)c2ccc(Cl)cc2)n1
active: [41] 0.756 | [65] 0.769
inactive: [1] 0.978 | [2] 0.979 | [3] 0.954 | [4] 0.981 | [5] 0.966 | [6] 0.978 | [7] 0.98 | [8] 0.968 | [9] 0.974 | [10] 0.968 | [11] 0.884 | [12] 0.984 | [13] 0.958 | [14] 0.975 | [15] 0.925 | [16] 0.795 | [17] 0.913 | [18] 0.966 | [19] 0.963 | [20] 0.982 | [21] 0.92 | [22] 0.96 | [23] 0.883 | [24] 0.923 | [25] 0.871 | [26] 0.891 | [27] 0.911 | [28] 0.882 | [29] 0.984 | [30] 0.863 | [31] 0.921 | [32] 0.885 | [33] 0.964 | [34] 0.946 | [35] 0.904 | [36] 0.892 | [37] 0.885 | [38] 0.829 | [39] 0.967 | [40] 0.958 | [42] 0.872 | [43] 0.861 | [44] 0.814 | [45] 0.974 | [46] 0.872 | [47] 0.975 | [48] 0.982 | [49] 0.884 | [50] 0.969 | [51] 0.837 | [52] 0.96 | [53] 0.963 | [54] 0.899 | [55] 0.962 | [56] 0.868 | [57] 0.899 | [58] 0.967 | [59] 0.812 | [60] 0.97 | [61] 0.912 | [62] 0.895 | [63] 0.914 | [64] 0.966 | [66] 0.964 | [67] 0.954 | [68] 0.949 | [69] 0.957 | [70] 0.969

Cc1cc(NC(=O)Nc2ccc3c(ccn3C)c2)sn1
inactive: locus YAL040C, strain CLN3, active compounds read low 0.993 | locus YDR363W, strain ESC2, active compounds read low 1.02 | locus YER002W, strain NOP16, active compounds read low 0.992 | locus YGR078C, strain PAC10, active compounds read low 0.999 | locus YGR229C, strain SMI1, active compounds read low 1 | locus YJR075W, strain HOC1, active compounds read low 1 | locus YMR263W, strain SAP30, active compounds read low 0.968 | locus YMR307W, strain GAS1, active compounds read low 0.996 | locus YNL153C, strain GIM3, active compounds read low 1.04 | locus YNL175C, strain NOP13, active compounds read low 1.02 | locus YNL197C, strain WHI3, active compounds read low 0.983 | locus YNL224C, strain SQS1, active compounds read low 0.996 | locus YOR083W, strain WHI5 (second series), active compounds read low 1.01 | locus YPL241C, strain CIN2, active compounds read low 0.992

CC(C)(C)c1csc(NC(=O)c2ccc(Cl)cc2Cl)n1
inactive: [1] 0.974 | [2] 0.976 | [3] 0.981 | [4] 0.971 | [5] 0.983 | [6] 0.973 | [7] 0.978 | [8] 0.962 | [9] 0.98 | [10] 0.978 | [11] 0.919 | [12] 0.991 | [13] 0.961 | [14] 0.97 | [15] 0.963 | [16] 0.95 | [17] 0.94 | [18] 0.966 | [19] 0.973 | [20] 0.964 | [21] 0.972 | [22] 0.975 | [23] 0.954 | [24] 0.938 | [25] 0.93 | locus YHR030C, strain SLT2, active compounds read low 0.867 | [26] 0.819 | [27] 0.98 | [28] 0.805 | [29] 0.973 | [30] 0.785 | [31] 0.864 | [32] 0.964 | [33] 0.978 | [34] 0.976 | [35] 0.993 | [36] 0.938 | [37] 0.939 | [38] 0.901 | [39] 0.958 | [40] 1.01 | [42] 0.968 | [43] 0.913 | [44] 0.9 | [45] 0.972 | [46] 0.931 | [47] 0.97 | [48] 0.98 | [49] 0.943 | [50] 0.974 | [51] 0.953 | [52] 0.967 | [53] 0.961 | [54] 0.91 | [55] 0.969 | [56] 0.917 | [57] 0.956 | [58] 1.01 | [59] 0.898 | [60] 0.975 | [61] 0.948 | [62] 0.946 | [63] 0.966 | [64] 0.982 | [66] 0.977 | [67] 0.958 | [68] 0.946 | [69] 0.938 | [70] 0.972
active: [41] 0.716 | [65] 0.843
